The nature of experiment [1]: qHTS assay for small molecule agonists of the p53 signaling pathway (AID 651631; calls by dose curve; further: nearly all actives have a fitted effect of over 15% in size). An outline of the steps: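 We treat p53RE-bla HCT-116 cells with compounds for 16 h at 37 °C, add LiveBLAzer B/G FRET substrate for 2 h at room temperature, and measure fluorescence intensity.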
Experiment [2] is described as follows: qHTS assay for small molecules that induce genotoxicity in human embryonic kidney cells expressing luciferase-tagged ATAD5 (AID 651632). Further: nearly all actives have a fitted effect of over 15% in size. The method, boiled down:
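Luminescent reporter readout, HEK293T ATAD5-luc line: 16 hr drug exposure (37C, 5% CO2) followed by Amplite, 30 min RT.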

Experiment [3] is described as follows: qHTS assay for small molecule agonists of the p53 signaling pathway - cell viability (AID 651633; calls by dose curve;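 further: p53RE-bla HCT reporter cells with a stable beta-lactamase p53 reporter; series mostly up to about 83 µM; nearly all actives have a fitted effect of over 30% in size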). An outline of the steps:
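p53RE-bla cells, seeded at 4,000 per well and rested 5 h at 37 C/5% CO2, received compounds in DMSO for 16 h at 37 C. CellTiter-Glo was then added, and luminescence was read after 30 min at room temperature to gauge cytotoxicity.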

Experiment [4] in a line: qHTS assay for small molecules that induce genotoxicity in human embryonic kidney cells expressing luciferase-tagged ATAD5 - cell viability (AID 651634; calls by dose curve; further: nearly all actives have a fitted effect of over 25% in size). The method, boiled down: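 Viability read: CellTiter-Fluor fluorescence, 30 min at 37C. Cells: HEK293T, luciferase-tagged ATAD5. Exposure: 15.5 hr, 37C, 5% CO2, compound or DMSO vehicle.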
A short description of experiment [5]: qHTS assay for small molecule disruptors of the mitochondrial membrane potential - cell viability (AID 720634; calls by dose curve;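 further: human HepG2 liver cancer cells; series mostly up to about 83 µM; nearly all actives have a fitted effect of over 20% in size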). The method, boiled down:
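HepG2, 1 hr compound, 37 C. ATP luminescence via CellTiter-Glo, 30 min RT, same well as m-MPI.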
(In general: Quantitative high-throughput screening tests each substance at several concentrations.)

Experiment [6] is described as follows: qHTS assay to test for compound auto fluorescence at 590 nm (red) in HepG2 cells (AID 720674). The method, boiled down: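 Rose Bengal sodium served as the red fluorophore standard. HepG2 monolayers (overnight attachment, MEM with 10% FBS) were exposed to test compounds for 1 hr at 37 C and read at Ex 540/Em 590 nm.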
Experiment [7] in a line: qHTS assay to test for compound auto fluorescence at 460 nm (blue) in HEK293 cells (AID 720678). An outline of the steps: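 Triamterene serves as the blue fluorophore standard. Compound signal at 405/460 nm is read in HEK293 wells (2,000 cells, 10% dialyzed FBS) after overnight treatment at 37C.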
Experiment [8] in a line: qHTS assay to test for compound auto fluorescence at 590 nm (red) in HEK293 cells (AID 720679). An outline of the steps: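 We plated HEK293 cells in 10% dialyzed FBS medium, let them adhere for 4-5 hr, then added 23 nL compound. Overnight at 37C and 5% CO2 preceded fluorescence measurement at 540/590nm.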
Experiment [9] in a line: qHTS assay to test for compound auto fluorescence at 535 nm (green) in HEK293 cells (AID 720680).
Experiment [10] in a line: qHTS assay to test for compound auto fluorescence at 460 nm (blue) in HEK293 cell free culture (AID 720681). An outline of the steps:
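Test compounds were pinned into cell-free culture medium (DMEM with 10% FBS) and fluorescence was read directly at Ex/Em 405/460 nm. Signals were expressed as fluorescence equivalents of triamterene, with DMSO vehicle as control.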

A short description of experiment [11]: qHTS assay to test for compound auto fluorescence at 535 nm (green) in HEK293 cell free culture (AID 720682). The method, boiled down:
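Green-channel intensity (Ex/Em 485/535 nm) was recorded from compound-treated wells containing only DMEM with 10% FBS. Fluorescein provided the equivalency standard.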

Experiment [12] is described as follows: qHTS assay to test for compound auto fluorescence at 590 nm (red) in HEK293 cell free culture (AID 720683). An outline of the steps: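 Tox21 10K library compounds were pinned into cell-free DMEM with 10% FBS and fluorescence was read at excitation 540 nm. Activity is expressed as Rose Bengal sodium equivalency.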
Experiment [13] is described as follows: qHTS assay to test for compound auto fluorescence at 590 nm (red) in HepG2 cell free culture (AID 720684). An outline of the steps: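 Red fluorescence (540 nm excitation, 590 nm emission) was measured after compound transfer into cell-free MEM supplemented with 10% FBS. Values are equivalencies against Rose Bengal sodium.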
Experiment [14] can be described thus: qHTS assay to test for compound auto fluorescence at 460 nm (blue) in HepG2 cell free culture (AID 720685). An outline of the steps:
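Compound (23 nL) or DMSO pinned into cell-free MEM with 10% FBS; blue fluorescence read at 405/460 nm excitation/emission, expressed as auto-fluorescence equivalency to triamterene.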

The nature of experiment [15]: qHTS assay to test for compound auto fluorescence at 535 nm (green) in HepG2 cell free culture (AID 720686).
Experiment [16] in a line: qHTS assay to test for compound auto fluorescence at 460 nm (blue) in HepG2 cells (AID 720687). The method, boiled down: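 Cells (2,000/well in MEM with 10% FBS) attached overnight at 37 C, then were exposed to compound or DMSO for 1 hr at 37 C, 5% CO2. Fluorescence read at Ex/Em 405/460 nm, expressed as triamterene-equivalent signal.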
A short description of experiment [17]: qHTS assay for small molecule disruptors of the mitochondrial membrane potential (AID 720635). The method, boiled down: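 HepG2 cells (2,000/well) attached overnight at 37C, then took compound for 1 hr at 37C, 5% CO2. Mito-MPS dye was added for 30 min; fluorescence was read at 490/535 nm (monomers) and 540/590 nm (aggregates).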
In experiment [18] the target is Glucocorticoid receptor (Homo sapiens) (UniProt P04150). Kind of experiment: qHTS assay to identify small molecule antagonists of the glucocorticoid receptor (GR) signaling pathway (AID 720692; active means well fitted inhibition curve with a large enough effect in the signal ratio in the repeat runs, not every such curve was filed as active; the % refers to the signal ratio; further: potency means the concentration at half of the fitted maximal effect). The method, boiled down: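 Inhibition of glucocorticoid signalling is measured in HeLa cells with a GRE-controlled beta-lactamase reporter; cells are co-treated with compound and 5 nM dexamethasone (final) for 18 h before FRET substrate readout.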
Chain of Glucocorticoid receptor (Homo sapiens) (P04150 whole entry, looked up): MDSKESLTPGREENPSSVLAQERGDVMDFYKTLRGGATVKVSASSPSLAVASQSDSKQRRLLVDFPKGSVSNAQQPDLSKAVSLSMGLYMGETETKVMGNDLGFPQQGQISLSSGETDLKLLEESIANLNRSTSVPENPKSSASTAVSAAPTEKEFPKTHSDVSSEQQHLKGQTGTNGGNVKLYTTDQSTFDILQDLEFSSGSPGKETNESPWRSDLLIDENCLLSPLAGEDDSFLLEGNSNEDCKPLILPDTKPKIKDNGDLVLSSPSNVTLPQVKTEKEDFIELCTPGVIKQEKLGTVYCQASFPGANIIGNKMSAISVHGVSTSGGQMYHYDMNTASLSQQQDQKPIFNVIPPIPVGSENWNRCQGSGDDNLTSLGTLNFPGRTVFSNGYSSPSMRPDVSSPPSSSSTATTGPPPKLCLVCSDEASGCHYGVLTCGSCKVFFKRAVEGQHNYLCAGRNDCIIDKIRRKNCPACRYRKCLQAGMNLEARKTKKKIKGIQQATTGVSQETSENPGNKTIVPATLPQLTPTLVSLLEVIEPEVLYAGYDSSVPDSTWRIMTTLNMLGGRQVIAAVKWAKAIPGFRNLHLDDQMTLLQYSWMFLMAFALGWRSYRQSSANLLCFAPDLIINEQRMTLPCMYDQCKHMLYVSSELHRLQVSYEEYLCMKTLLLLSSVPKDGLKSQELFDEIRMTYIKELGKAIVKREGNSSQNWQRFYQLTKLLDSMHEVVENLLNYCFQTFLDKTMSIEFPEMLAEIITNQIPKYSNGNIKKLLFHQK

The nature of experiment [19]: qHTS assay to test for compound auto fluorescence at 535 nm (green) in HepG2 cells (AID 720675).
For experiment [20], the target named is Glucocorticoid receptor (Homo sapiens) (UniProt P04150). Kind of experiment: qHTS assay to identify small molecule agonists of the glucocorticoid receptor (GR) signaling pathway (AID 720691; active means well fitted activation curve with a large enough effect in the signal ratio in the repeat runs, not every such curve was filed as active; the % refers to the signal ratio; further: potency means the concentration at half of the fitted maximal effect). The method, boiled down:
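qHTS in GR-bla HeLa cells: 4 h settling at 37 C/5% CO2, 18 h compound incubation at 37 C, 2 h LiveBLAzer B/G FRET substrate at room temperature, fluorescence intensity measured.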

Where “and” joins values, the source holds several entries; their conditions need not be identical. Equal values may be shown once. Records with an inconclusive call do not appear. Calls of active or inactive are those of the source. Unless noted, the call rests on the fitted dose curve; in most records, active means well fitted curve in the direction sought with a large enough effect in the repeat runs; inconclusive means weak or mixed curves; inactive means no such curve, though single readings can be large; an effect the other way counts as inactive or inconclusive.

Among the data in PubChem BioAssay (Tox21) are Potency and outcome values, retold here.

For the molecule `O=C(O)Cc1cccc2ccccc12`, the Potency entry in [1], in experiment [2], in experiment [3], in experiment [4] and in [5] was “inactive” each time. For the same molecule, the molecule was classed as inactive in experiment [6], in experiment [7], in experiment [8], in [9], in [10] and in experiment [11]. Besides, the outcome in experiment [12], in [13], in experiment [14], in experiment [15] and in experiment [16] was inactive.

In the case of `COCC(C)N` (stereo not drawn), the Potency result in experiment [1], in [2], in experiment [3], in [4], in experiment [5] and in experiment [17] was “inactive” each time. The Potency result in experiment [18] was “inactive”. Also, the result in [7], in [8], in experiment [9], in experiment [10], in experiment [11] and in experiment [12] was inactive. For the same molecule, the call in [13], in experiment [14], in experiment [15] and in experiment [16] was inactive.

With `O=C1CCCCCN1`, the Potency result in experiment [1], in experiment [2], in experiment [3], in experiment [4], in experiment [5] and in [17] was “inactive” throughout. Besides, the result in experiment [19], in experiment [7], in experiment [8], in experiment [9], in experiment [10] and in experiment [11] was inactive. For the same molecule, the outcome in [12], in experiment [13], in experiment [14], in [15] and in [16] was inactive.

As for `C[C@]12C[C@H](O)[C@H]3[C@@H](CCC4=CC(=O)CC[C@@]43C)[C@@H]1CC[C@@H]2C(=O)CO`, the Potency result in experiment [1], in experiment [2], in experiment [3], in experiment [4], in experiment [5] and in experiment [17] was “inactive” throughout. Besides, the outcome in [19], in experiment [7], in experiment [8], in [9], in [10] and in [11] was inactive. Also, the molecule was called inactive in experiment [12], in [13], in [14], in experiment [15] and in [16]. Moreover, the Potency in experiment [20] is 169 nM (active) and 69.3 nM (active) and 123 nM (active); in [18], 674 nM (active) and 390 nM (active).

Turning to `COC(=O)C1CCC(C(=O)OC)CC1` (stereo not drawn), the Potency result in experiment [1], in experiment [2], in experiment [3], in [4], in experiment [5] and in experiment [17] was “inactive” each time. Moreover, the result in [7], in [8], in [9], in [10], in experiment [11] and in experiment [12] was inactive. The call in [13], in experiment [14], in experiment [15] and in [16] was inactive.

For the molecule `C=CC(=O)NC(C)(C)CS(=O)(=O)O`, the Potency entry in experiment [1], in [2], in experiment [3], in [4], in experiment [5] and in experiment [17] was “inactive” in each case. For the same molecule, the outcome in experiment [19], in experiment [7], in experiment [8], in experiment [9], in [10] and in [11] was inactive. Further, the molecule was classed as inactive in experiment [12], in experiment [13], in experiment [14], in experiment [15] and in experiment [16].

Regarding `C1CNCCN1`, the Potency entry in [1], in experiment [2], in experiment [3], in [4], in experiment [5] and in [17] was “inactive” throughout. Also, the Potency result in [20] and in [18] was “inactive” each time. In addition, the result in experiment [7], in experiment [8], in [9], in experiment [10], in experiment [11] and in [12] was inactive. Moreover, the result in experiment [13], in experiment [14], in experiment [15] and in experiment [16] was inactive.

As to `Oc1cccc(O)c1`, the Potency result in experiment [1], in [2], in experiment [3], in experiment [4], in [5] and in experiment [17] was “inactive” in each case. In addition, the Potency entry in experiment [18] was “inactive”. Further, the molecule was classed as inactive in experiment [19], in experiment [7], in experiment [8], in experiment [9], in experiment [10] and in experiment [11]. Moreover, the molecule was classed as inactive in experiment [12], in [13], in [14], in [15] and in [16].
